Assay in all cases: DAPPL (digital affinity profiling via proximity ligation, sequencing); 10 mM Tris-HCl pH 7.5, 50 mM NaCl, 1 mM DTT, 4% glycerol, room temperature, 30 min; GST-TFs on glutathione beads, 16-mer random dsDNA library, 0.1% formaldehyde crosslink after washing; high values mean tight binding
What all share (settings): protein: recombinant; tags: N-terminal GST; dsDNA, one strand shown

One assay deals with T1, FLI1 (Homo sapiens, UniProt Q01543 1-452).
T1 sequence: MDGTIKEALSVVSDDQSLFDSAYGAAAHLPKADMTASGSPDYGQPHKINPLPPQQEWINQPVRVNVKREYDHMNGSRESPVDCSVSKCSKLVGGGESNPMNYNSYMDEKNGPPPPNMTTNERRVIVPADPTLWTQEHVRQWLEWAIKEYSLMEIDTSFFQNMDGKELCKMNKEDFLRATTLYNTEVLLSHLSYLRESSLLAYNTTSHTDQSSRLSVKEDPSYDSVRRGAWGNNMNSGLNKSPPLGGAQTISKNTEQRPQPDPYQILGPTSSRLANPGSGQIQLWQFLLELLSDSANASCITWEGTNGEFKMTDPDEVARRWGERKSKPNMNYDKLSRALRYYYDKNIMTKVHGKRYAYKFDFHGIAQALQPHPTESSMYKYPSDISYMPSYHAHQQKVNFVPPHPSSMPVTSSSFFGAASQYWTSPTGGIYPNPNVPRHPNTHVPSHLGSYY
The method in brief: (§1)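 Binding signal is given per hexamer as its read frequency for a factor divided by its frequency in the tag-only sample. GST-fused human transcription factors were expressed in yeast, captured on glutathione beads, barcoded with DNA and pooled with that sample, then incubated with 200 nmole of a 16-mer random double-stranded DNA library in Tris/NaCl/DTT/glycerol buffer for 30 min at room temperature. The pools were then washed, crosslinked, proximity-ligated, amplified by PCR and sequenced on an Illumina NextSeq500.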

In a further assay the target is T2, ELK1 (Homo sapiens, UniProt P19419 1-428).
T2 sequence: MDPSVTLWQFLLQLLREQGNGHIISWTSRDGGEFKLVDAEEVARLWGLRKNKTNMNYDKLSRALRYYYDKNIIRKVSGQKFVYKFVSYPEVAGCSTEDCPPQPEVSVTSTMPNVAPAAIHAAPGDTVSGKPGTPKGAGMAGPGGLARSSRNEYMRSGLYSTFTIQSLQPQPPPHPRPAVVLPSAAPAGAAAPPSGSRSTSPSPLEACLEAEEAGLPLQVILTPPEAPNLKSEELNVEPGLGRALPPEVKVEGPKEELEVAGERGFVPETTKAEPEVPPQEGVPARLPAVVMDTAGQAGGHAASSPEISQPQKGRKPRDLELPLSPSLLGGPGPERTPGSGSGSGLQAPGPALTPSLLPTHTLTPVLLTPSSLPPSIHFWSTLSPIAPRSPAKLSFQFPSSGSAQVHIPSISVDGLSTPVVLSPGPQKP
A digest of the protocol: as §1

For the next assay, the target named is T3, GABPA (Homo sapiens, UniProt Q06546 1-454).
T3 sequence: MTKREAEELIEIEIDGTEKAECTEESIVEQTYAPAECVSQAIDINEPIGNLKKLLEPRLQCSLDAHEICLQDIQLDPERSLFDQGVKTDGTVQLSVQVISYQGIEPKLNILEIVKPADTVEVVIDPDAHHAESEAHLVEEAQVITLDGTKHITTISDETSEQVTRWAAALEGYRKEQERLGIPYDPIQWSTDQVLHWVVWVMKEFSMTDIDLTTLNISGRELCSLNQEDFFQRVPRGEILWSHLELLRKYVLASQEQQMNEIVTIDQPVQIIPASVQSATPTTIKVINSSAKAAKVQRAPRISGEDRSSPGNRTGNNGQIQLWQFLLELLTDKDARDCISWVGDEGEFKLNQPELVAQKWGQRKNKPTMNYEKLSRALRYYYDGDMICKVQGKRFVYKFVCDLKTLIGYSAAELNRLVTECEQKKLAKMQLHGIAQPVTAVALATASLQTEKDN
A digest of the protocol: as §1

A further assay deals with T4, ERG (Homo sapiens, UniProt P11308 1-479).
T4 sequence: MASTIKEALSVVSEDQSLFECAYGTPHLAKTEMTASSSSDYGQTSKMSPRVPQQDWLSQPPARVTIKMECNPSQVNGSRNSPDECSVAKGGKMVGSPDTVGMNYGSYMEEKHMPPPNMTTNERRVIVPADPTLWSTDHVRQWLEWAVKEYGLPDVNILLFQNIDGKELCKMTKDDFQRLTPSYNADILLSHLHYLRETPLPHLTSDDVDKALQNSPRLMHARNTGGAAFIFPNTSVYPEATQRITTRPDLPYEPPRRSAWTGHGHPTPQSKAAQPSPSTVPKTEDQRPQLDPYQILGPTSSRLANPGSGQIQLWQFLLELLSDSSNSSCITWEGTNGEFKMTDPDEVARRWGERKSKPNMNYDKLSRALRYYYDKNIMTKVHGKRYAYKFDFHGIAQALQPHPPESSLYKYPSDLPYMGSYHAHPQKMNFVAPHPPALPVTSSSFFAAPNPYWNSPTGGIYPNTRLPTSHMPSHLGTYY
The method in brief:
as §1

Another assay addresses ELF1 (Homo sapiens, UniProt P32519 1-619). A digest of the protocol:
as §1

The next assay concerns the target T5, EHF (Homo sapiens, UniProt Q9NZC4 1-300).
T5 sequence: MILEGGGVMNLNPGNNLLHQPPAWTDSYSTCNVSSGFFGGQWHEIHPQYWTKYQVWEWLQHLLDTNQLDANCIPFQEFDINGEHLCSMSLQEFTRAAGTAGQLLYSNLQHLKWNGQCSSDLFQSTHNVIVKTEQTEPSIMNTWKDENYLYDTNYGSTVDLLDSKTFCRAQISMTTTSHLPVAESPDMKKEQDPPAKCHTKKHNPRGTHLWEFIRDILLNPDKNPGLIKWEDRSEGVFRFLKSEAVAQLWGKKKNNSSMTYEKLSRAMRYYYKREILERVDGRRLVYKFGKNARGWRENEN
The method in brief:
as §1

In a further assay the target is SPI1 (Homo sapiens, UniProt P17947 1-270). The method in brief: as §1
Another assay deals with SPIB (Homo sapiens, UniProt Q01892 1-262). The method in brief: as §1
The target of another assay is T6, ELK3 (Homo sapiens, UniProt P41970 1-407).
T6 sequence: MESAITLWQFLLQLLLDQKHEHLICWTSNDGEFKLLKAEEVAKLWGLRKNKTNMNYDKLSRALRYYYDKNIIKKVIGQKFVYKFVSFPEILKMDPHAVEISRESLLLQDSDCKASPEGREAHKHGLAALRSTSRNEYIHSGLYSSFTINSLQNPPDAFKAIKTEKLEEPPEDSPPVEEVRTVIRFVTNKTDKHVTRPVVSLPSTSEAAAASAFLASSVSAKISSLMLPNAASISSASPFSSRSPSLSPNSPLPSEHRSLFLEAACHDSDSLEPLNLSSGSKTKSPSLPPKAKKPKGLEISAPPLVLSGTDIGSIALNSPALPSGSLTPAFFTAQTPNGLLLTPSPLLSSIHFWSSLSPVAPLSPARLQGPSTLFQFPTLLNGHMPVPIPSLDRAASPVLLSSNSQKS
A digest of the protocol:
as §1

Among the data in publication PMC7862700, “An all-to-all approach to the identification of sequence-specific readers for epigenetic DNA modifications on cytosine” are binding signal values, retold here.

Sequence of ELF1 (P32519 whole entry): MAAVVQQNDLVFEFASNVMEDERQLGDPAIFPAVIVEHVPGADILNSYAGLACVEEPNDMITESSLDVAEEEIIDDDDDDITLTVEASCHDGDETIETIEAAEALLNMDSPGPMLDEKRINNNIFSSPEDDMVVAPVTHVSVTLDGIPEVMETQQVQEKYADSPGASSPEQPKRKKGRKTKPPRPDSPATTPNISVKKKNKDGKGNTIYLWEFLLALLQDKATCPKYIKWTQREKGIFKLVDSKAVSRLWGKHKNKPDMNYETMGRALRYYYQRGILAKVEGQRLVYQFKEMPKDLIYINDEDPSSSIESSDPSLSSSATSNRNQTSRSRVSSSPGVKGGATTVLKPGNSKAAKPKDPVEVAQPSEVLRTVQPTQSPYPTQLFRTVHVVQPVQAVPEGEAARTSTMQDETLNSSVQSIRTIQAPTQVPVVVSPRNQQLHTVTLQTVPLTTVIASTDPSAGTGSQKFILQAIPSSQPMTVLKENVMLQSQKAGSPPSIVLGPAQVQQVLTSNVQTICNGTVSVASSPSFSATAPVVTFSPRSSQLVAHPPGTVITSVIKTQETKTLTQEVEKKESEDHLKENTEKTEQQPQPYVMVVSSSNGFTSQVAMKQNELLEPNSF
Sequence of SPIB (Q01892 whole entry): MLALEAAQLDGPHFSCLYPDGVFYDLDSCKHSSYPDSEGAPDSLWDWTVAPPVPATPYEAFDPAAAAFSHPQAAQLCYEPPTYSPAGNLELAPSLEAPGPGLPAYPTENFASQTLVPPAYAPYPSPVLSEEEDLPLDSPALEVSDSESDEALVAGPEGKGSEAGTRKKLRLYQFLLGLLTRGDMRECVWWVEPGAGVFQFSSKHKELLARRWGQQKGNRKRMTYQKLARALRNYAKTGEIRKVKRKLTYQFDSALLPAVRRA

Take AGCAAT: the binding signal is 1.07 fold enrichment (6-mer frequency, TF over GST control) with FLI1; 1.15 fold enrichment (6-mer frequency, TF over GST control) in the assay with ELK1; 1.09 fold enrichment (6-mer frequency, TF over GST control) in the assay with GABPA; 1.11 fold enrichment (6-mer frequency, TF over GST control) with ERG; 1.18 fold enrichment (6-mer frequency, TF over GST control) in the assay with ELF1; 1.1 fold enrichment (6-mer frequency, TF over GST control) with EHF. Moreover, the binding signal in the assay with SPI1 was 1.1 fold enrichment (6-mer frequency, TF over GST control); with SPIB, 1.18 fold enrichment (6-mer frequency, TF over GST control); with ELK3, 1.05 fold enrichment (6-mer frequency, TF over GST control).

As to CTAATA, the binding signal with FLI1 was 1.21 fold enrichment (6-mer frequency, TF over GST control); in the assay with ELK1 it was 1.15 fold enrichment (6-mer frequency, TF over GST control); with GABPA, 1.13 fold enrichment (6-mer frequency, TF over GST control); in the assay with ERG it was 1.17 fold enrichment (6-mer frequency, TF over GST control); in the assay with ELF1 it was 1.19 fold enrichment (6-mer frequency, TF over GST control); in the assay with EHF, 1.25 fold enrichment (6-mer frequency, TF over GST control). Also, the binding signal is 1.24 fold enrichment (6-mer frequency, TF over GST control) with SPI1; 1.17 fold enrichment (6-mer frequency, TF over GST control) in the assay with SPIB; 1.06 fold enrichment (6-mer frequency, TF over GST control) with ELK3.

Take CTACTG: the binding signal in the assay with FLI1 was 1.31 fold enrichment (6-mer frequency, TF over GST control); in the assay with ELK1, 1.28 fold enrichment (6-mer frequency, TF over GST control); in the assay with GABPA, 1.35 fold enrichment (6-mer frequency, TF over GST control); with ERG it was 1.22 fold enrichment (6-mer frequency, TF over GST control); in the assay with ELF1 it was 1.34 fold enrichment (6-mer frequency, TF over GST control); in the assay with EHF, 1.33 fold enrichment (6-mer frequency, TF over GST control). The binding signal with SPI1 is 1.23 fold enrichment (6-mer frequency, TF over GST control); in the assay with SPIB, 1.05 fold enrichment (6-mer frequency, TF over GST control); with ELK3 it was 1.09 fold enrichment (6-mer frequency, TF over GST control).

For the sequence TTGGTG, the binding signal with FLI1 was 1.35 fold enrichment (6-mer frequency, TF over GST control); with ELK1, 1.21 fold enrichment (6-mer frequency, TF over GST control); with GABPA, 1.42 fold enrichment (6-mer frequency, TF over GST control); with ERG it was 1.23 fold enrichment (6-mer frequency, TF over GST control); with ELF1 it was 1.3 fold enrichment (6-mer frequency, TF over GST control); with EHF it was 1.43 fold enrichment (6-mer frequency, TF over GST control). The binding signal was 1.22 fold enrichment (6-mer frequency, TF over GST control) in the assay with SPI1; 1.22 fold enrichment (6-mer frequency, TF over GST control) with SPIB; 1.55 fold enrichment (6-mer frequency, TF over GST control) with ELK3.

Regarding TCTCCT, the binding signal in the assay with FLI1 is 1.45 fold enrichment (6-mer frequency, TF over GST control); with ELK1, 1.41 fold enrichment (6-mer frequency, TF over GST control); with GABPA, 1.53 fold enrichment (6-mer frequency, TF over GST control); with ERG, 1.37 fold enrichment (6-mer frequency, TF over GST control); with ELF1 it was 1.38 fold enrichment (6-mer frequency, TF over GST control); with EHF, 1.43 fold enrichment (6-mer frequency, TF over GST control). Besides, the binding signal in the assay with SPI1 is 1.6 fold enrichment (6-mer frequency, TF over GST control); with SPIB, 1.4 fold enrichment (6-mer frequency, TF over GST control); with ELK3, 1.46 fold enrichment (6-mer frequency, TF over GST control).

In the case of TCCTGC, the binding signal with FLI1 is 1.61 fold enrichment (6-mer frequency, TF over GST control); in the assay with ELK1 it was 1.8 fold enrichment (6-mer frequency, TF over GST control); with GABPA, 1.49 fold enrichment (6-mer frequency, TF over GST control); with ERG, 1.68 fold enrichment (6-mer frequency, TF over GST control); with ELF1 it was 1.66 fold enrichment (6-mer frequency, TF over GST control); with EHF it was 1.53 fold enrichment (6-mer frequency, TF over GST control). The binding signal with SPI1 is 1.67 fold enrichment (6-mer frequency, TF over GST control); with SPIB, 1.81 fold enrichment (6-mer frequency, TF over GST control); with ELK3, 1.46 fold enrichment (6-mer frequency, TF over GST control).

Consider ATCACC, for which the binding signal in the assay with FLI1 is 1.17 fold enrichment (6-mer frequency, TF over GST control); with ELK1, 1.18 fold enrichment (6-mer frequency, TF over GST control); with GABPA, 1.13 fold enrichment (6-mer frequency, TF over GST control); with ERG it was 1.14 fold enrichment (6-mer frequency, TF over GST control); in the assay with ELF1, 1.19 fold enrichment (6-mer frequency, TF over GST control); with EHF, 1.1 fold enrichment (6-mer frequency, TF over GST control). Besides, the binding signal in the assay with SPI1 is 1.11 fold enrichment (6-mer frequency, TF over GST control); with SPIB, 1.03 fold enrichment (6-mer frequency, TF over GST control); in the assay with ELK3, 1.27 fold enrichment (6-mer frequency, TF over GST control).

Regarding TAGCAC, the binding signal is 1.16 fold enrichment (6-mer frequency, TF over GST control) with FLI1; 1.12 fold enrichment (6-mer frequency, TF over GST control) with ELK1; 1.24 fold enrichment (6-mer frequency, TF over GST control) in the assay with GABPA; 1.15 fold enrichment (6-mer frequency, TF over GST control) with ERG; 1.15 fold enrichment (6-mer frequency, TF over GST control) in the assay with ELF1; 1.16 fold enrichment (6-mer frequency, TF over GST control) with EHF. The binding signal was 1.06 fold enrichment (6-mer frequency, TF over GST control) with SPI1; 1.15 fold enrichment (6-mer frequency, TF over GST control) with SPIB; 1.19 fold enrichment (6-mer frequency, TF over GST control) with ELK3.
